# The whole screen tested about 110,000 compounds, of which about 40 (0.04%) were called active. About 22% were inconclusive and are not listed. The full list was thinned out, with actives kept by preference. Values without a mark were called inactive. Calls follow the shape of the dose curve; as a rule, active = well fitted curve in the direction sought with a large enough effect in the signal ratio (not every such curve was filed as active); inconclusive = small, poorly fitted or top-dose-only effect, or a change in a side signal; inactive = flat fitted curve, though single readings scatter; the % refers to the signal ratio.
# Test: IkB Signaling;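 as to IkBa stabilization activation: 0% = basal untreated cells and 100% = reference inhibitor full response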
# Details: ABC-DLBCL IkBa-CBG/CBR dual luciferase ratio, 4 h; series mostly up to 57.1 µM; IkBa stabilization activation: at the top concentration
# Excerpt: NIH Molecular Libraries Screening Centers Network [MLSCN]
# NIH Chemical Genomics Center [NCGC]
# Nuclear factor kappa-B (NF-kappa-B) plays an important role in normal B cell development and survival. Diffuse large B cell lymphoma (DLBCL) is the most commonly observed type of non-Hodgkin's lymphoma. Gene expression analysis has identified an activated B cell-like subtype of DLBCL (ABC-DLBCL) which expresses known NF-kappa-B target genes. […] However, targets upstream of IKK have been largely unexplored and so nodes upstream of IKK in the NF-kappa-B pathway remain untested due to the lack of chemical probes.
# A cell-sensor assay for I-kappa-B-alpha stabilization was developed with NIH investigator Dr. R. Eric Davis in Dr. Louis M. Staudt's laboratory. The assay uses green (CBG68) and red (CBR) emitting beetle luciferases [Chroma-Glo(TM) developed by Promega Corp.] where the green luciferase is fused to I-kappa-B-alpha and the red luciferase is present in its native state. Both luciferase genes are stably present in the OCI-Ly3 human ABC DLBCL cell line, but their expression is under the control of tetracycline-inducible promoters. Following the addition of doxycycline to induce expression of the luciferases, the green luminescence in control cultures rises only slowly because the CBG fusion partner I-kappa-B-alpha is targeted by IKK activity for rapid degradation. In contrast, green luminescence rises rapidly in the presence of proteasome inhibitors or IKK inhibitors. The rise in red luminescence of CBR is not affected by proteasome or IKK inhibitors, and serves as normalization for cell number and nonspecific effects. Compounds were screened as a concentration-titration series that ranged from 57 uM to 0.7 nM.
# NCGC Assay Protocol Summary:
# Cells were seeded in 1536-well plates at 5000 cells/3ul in IMDM medium containing 0.5% FBS, w/o phenol red, L-glutamine, 25 mM HEPES, 3 mg/ml sodium bicarbonate. After centrifugation for 1 min. at 1000 rpm, 23 nl of compounds or DMSO were delivered to each well using a pin tool. Then 1ul 80ng/ml doxycycline was dispensed into white solid 1536-well plates and the plates were incubated at 37C/5% C02 in a cell incubator for 4 hrs. Then 4 ul Chroma-Glo luminescent substrate mix (Promega) was added to each well. The plate was incubated at R.T. for 10-15 min. The plates were measured on a ViewLux plate reader for green luminescence (540/20 nm filter) and red luminescence (618/8 nm filter). The green and red luminescent signals were corrected for red and green luminescence filter overlap using previously determined filter calibration constants (determined using the procedure outlined in the Promega Technical Manual). The %Activity was determined from the ratio of corrected green/red luminescent values. Green luminescent and ratio %Activity was determined by normalizing to the difference in signal between basal cells (0% Activity) and cells incubated with 10 uM of the proteasome inhibitor MG-132 (100% Activity). Red luminescent %Activity was normalized to the difference between red luminesence in basal cells (0%Activity) and zero luminescence (-100% Activity).
# Concentration-response curves were fitted to the signals arising from the green luminescence (I-kappa-B-alpha-luciferase fusion; IkB-luc) and the red luminescence (unfused luciferase; luc) as well as the calculated ratio. The concentration-effect curves were then classified based on curve quality (r2), response magnitude and degree of measured activity. Compounds were then categorized based on their concentration-response curves for all three datasets (Ikb-luc, luc and ratio).
# Keywords: IKK, I-kappa-B, IkB, IkBa, cytotoxicity, luminescence, MLSMR, MLSCN, NIH Roadmap, qHTS, NCGC
# Potency is read from the fitted curve at half-maximal effect.
Compound,IkBa stabilization activation,Potency
Cc1cccc(NC(=O)CSc2nc3c([nH]c4ccccc43)c(=O)n2-c2cc(C)cc(C)c2)c1,-1.03%,–
CCOC(=O)c1cccc(NC(=O)Cn2cnc3nc4c(cc3c2=O)CCCC4)c1,4.01%,–
Cc1ccc(Cl)cc1NC(=O)C(C)n1nnc2sc(-c3ccccc3)cc2c1=O (stereo not drawn),-1.77%,–
O=C1C(c2[nH]c3ccccc3c2O)=Nc2ccccc21,–,2510 nM (active)
CCc1cc2c(cc3c(=O)n(CC(=O)N4CCN(c5cc(Cl)ccc5C)CC4)ncn32)s1,-1.17%,–
COCCNC(=O)c1cc(-c2cccc(Cl)c2)on1,68.5%,–
COc1cc(NC(=O)NCC2CCN(Cc3ccc(C)cc3)CC2)cc(OC)c1OC,2.66%,–
Cc1ccc2ncc(C(=O)Nc3ccc(OC(F)(F)F)cc3)c(=O)n2c1,-2.93%,–
CC(C)(C)OC(=O)N1CCC(c2c(C(=O)NCc3ccccn3)cnn2-c2ccc(F)cc2)CC1,0.0918%,–
Cc1ccc(S(=O)(=O)n2nc(-c3ccc(Cl)cc3)nc2NCc2ccccc2)cc1,1.79%,–
CCCNC(=O)CCn1nc(-c2ccccc2)c2ccccc2c1=O,2.39%,–
CCc1nn(CCCC(=O)NC(C)c2ccccc2)c(=O)c2cc3occc3n12 (stereo not drawn),0.87%,–
COc1ccc(C2c3c(oc4ccccc4c3=O)C(=O)N2Cc2ccc3c(c2)OCO3)cc1 (stereo not drawn),3.44%,–
Cc1csc2nc(COC(=O)c3ccccc3NC(=O)c3ccccc3Cl)cc(=O)n12,2.09%,–
COc1ccc(-c2nn(CC(=O)NC3CCCC3)c3c2cnc2ccc(F)cc23)cc1,-3.12%,–
Cc1ccc(F)cc1S(=O)(=O)N1CCC(c2nc3ccccc3s2)CC1,1.9%,–
CCN(CC)c1ccc(NC(=O)Cn2nc3c(cc2=O)CCCC3)c(C)c1,2.3%,–
Cc1cc2oc(C(=O)N(Cc3ccc(Cl)cc3)Cc3ccco3)c(C)c2cc1Cl,-1.24%,–
CCN1CCN(c2ncc3c(n2)CC(c2ccccc2O)CC3=O)CC1 (stereo not drawn),0.899%,–
O=C(CCc1nc(CN2CCN(S(=O)(=O)c3ccc(Cl)cc3)CC2)no1)N1CCCCC1,1.11%,–
CCC(=O)N1CCc2cc(CNC(=O)Nc3ccccc3Cl)ccc21,0.103%,–
CCCCOC(=O)CSc1ncnc2sc3c(c12)CCC(C)C3 (stereo not drawn),3.48%,–
Cc1ccc(N(C)C(=O)C2CCN(S(=O)(=O)c3ccc4c(c3)CCCN4C(=O)C3CCC3)CC2)cc1,2.75%,–
CCOC(=O)c1ccc(NC(=O)c2c(NCc3cccc(OC)c3)sc3c2CCC3)cc1,-1.01%,–
CCCNC(=O)C(CC)n1nc(CC)n2c(cc3oc(C)cc32)c1=O (stereo not drawn),-2.46%,–
O=C(COc1ccccc1F)OCc1cc(=O)n2nc(C3CCCCC3)sc2n1,2.16%,–
COc1cc(C)ccc1OCCSc1nc2ccc(NC(=O)c3ccc(C)cc3)cc2s1,0.344%,–
CC1CCN(S(=O)(=O)c2ccc3c(c2)N(CC(=O)NCc2ccccc2Cl)C(=O)CO3)CC1,2.09%,–
